Structures are written as SMILES. Hit rate of the full screen: of about 360,000 compounds, about 16,000 (4.4%) were called active. A call without a number means that no potency is given here. Not shown: some 9% with an inconclusive outcome. Calls come from the whole dose curve; as a rule, active = well fitted inhibition curve with a large enough effect; inconclusive = small, poorly fitted or top-dose-only effect; inactive = no such curve, though single readings can be large or run the other way. Only a selection was taken, and actives are over-represented in it overall.
Potency is the fitted concentration of half-maximal effect.

For this experiment, the target named is Bromodomain adjacent to zinc finger domain protein 2B (Homo sapiens) (UniProt Q9UIF8). Description: qHTS Assay for Inhibitors of BAZ2B. Note: nearly all actives have a fitted effect of over 60% in size. The settings on record: AlphaScreen BAZ2B-H3K14Ac peptide displacement; series mostly up to 114 µM. Summed up: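 BAZ2B (50 nM) with biotin-H3(5-23)K14Ac peptide (50 nM) in PBS pH 7.4, 0.01% Tween-20, preformed 30 min, then compound 30 min at room temperature; top concentration 110uM. AlphaScreen streptavidin donor/nickel chelate acceptor beads (10 ug/mL final), 20 min dark, signal read.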
Chain of Bromodomain adjacent to zinc finger domain protein 2B (Homo sapiens) (Q9UIF8 whole entry, looked up, the tested form may be a part): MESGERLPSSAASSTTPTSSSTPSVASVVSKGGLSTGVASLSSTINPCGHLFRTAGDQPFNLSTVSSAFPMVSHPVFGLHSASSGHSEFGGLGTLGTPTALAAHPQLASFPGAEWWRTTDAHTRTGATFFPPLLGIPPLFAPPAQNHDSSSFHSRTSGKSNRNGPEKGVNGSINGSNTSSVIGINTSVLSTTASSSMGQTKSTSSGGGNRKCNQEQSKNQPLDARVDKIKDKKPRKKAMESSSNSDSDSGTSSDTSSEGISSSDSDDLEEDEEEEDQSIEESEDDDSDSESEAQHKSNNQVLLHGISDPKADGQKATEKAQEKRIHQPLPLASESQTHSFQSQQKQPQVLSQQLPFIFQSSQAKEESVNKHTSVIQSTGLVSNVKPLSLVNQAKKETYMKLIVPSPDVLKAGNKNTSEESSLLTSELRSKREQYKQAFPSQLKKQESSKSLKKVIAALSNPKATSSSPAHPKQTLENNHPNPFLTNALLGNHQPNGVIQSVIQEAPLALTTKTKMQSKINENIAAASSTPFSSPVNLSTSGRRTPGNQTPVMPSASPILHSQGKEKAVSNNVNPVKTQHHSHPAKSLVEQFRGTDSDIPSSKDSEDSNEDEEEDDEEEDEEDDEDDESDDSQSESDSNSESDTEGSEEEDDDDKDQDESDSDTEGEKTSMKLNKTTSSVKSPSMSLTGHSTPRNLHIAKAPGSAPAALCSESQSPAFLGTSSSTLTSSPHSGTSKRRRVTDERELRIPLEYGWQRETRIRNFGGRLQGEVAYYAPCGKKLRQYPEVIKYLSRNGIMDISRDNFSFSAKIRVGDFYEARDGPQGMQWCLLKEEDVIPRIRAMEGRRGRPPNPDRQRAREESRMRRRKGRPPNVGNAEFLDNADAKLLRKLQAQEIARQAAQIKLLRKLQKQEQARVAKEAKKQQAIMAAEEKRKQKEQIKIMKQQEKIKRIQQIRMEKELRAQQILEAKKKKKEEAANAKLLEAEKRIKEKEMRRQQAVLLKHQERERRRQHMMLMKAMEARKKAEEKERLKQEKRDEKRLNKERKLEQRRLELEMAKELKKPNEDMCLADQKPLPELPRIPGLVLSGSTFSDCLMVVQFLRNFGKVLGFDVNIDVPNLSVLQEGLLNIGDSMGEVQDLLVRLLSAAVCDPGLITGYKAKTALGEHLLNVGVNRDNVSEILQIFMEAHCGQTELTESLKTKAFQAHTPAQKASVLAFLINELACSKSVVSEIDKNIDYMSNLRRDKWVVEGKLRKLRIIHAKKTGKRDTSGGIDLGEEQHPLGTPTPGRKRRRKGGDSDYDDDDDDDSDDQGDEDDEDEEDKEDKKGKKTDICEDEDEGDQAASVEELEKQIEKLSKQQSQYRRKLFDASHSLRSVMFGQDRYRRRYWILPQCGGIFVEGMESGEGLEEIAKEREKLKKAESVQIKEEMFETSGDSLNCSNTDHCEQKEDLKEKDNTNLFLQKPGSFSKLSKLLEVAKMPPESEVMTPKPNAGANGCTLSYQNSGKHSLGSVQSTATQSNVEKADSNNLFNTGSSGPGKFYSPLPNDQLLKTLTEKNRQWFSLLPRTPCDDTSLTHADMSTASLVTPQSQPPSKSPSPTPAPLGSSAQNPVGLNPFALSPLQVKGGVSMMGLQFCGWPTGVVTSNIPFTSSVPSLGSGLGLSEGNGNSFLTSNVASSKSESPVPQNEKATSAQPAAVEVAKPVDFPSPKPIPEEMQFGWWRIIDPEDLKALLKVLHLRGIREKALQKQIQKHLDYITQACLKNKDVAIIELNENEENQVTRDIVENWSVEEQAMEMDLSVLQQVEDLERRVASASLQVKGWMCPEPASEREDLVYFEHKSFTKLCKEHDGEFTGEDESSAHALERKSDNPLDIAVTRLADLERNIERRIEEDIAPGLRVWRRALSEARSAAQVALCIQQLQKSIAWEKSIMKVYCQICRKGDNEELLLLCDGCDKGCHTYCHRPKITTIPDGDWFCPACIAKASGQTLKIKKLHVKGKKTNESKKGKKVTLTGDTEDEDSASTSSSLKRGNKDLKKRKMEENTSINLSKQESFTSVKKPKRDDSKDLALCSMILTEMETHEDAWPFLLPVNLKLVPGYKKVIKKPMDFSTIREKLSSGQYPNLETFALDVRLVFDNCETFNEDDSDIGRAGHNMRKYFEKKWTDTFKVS
(qHTS replaces the single test concentration by a dilution series.)
For the molecule `Cc1ccc2nc(COc3ccccc3NC(=O)Nc3ccc(F)c(Cl)c3)cc(=O)n2c1`, the Potency entry was “inactive”. Next, `N#Cc1ccc(CSc2ncccn2)cc1`: “inactive”; `COc1ccccc1-n1c(C)nc2cc(C(=O)NCc3ccc4c(c3)OCO4)ccc21`: “inactive”; `CN(C)CCCn1c(SCc2ccc(Cl)cc2)nnc1-c1ccncc1`: 56.2 µM (active).

As to `CN1/C(=c2/s/c(=C3/C(=O)N(c4ccccc4)NC3=Nc3ccccc3)n(C)c2=O)C(C)(C)c2ccccc21`, the Potency was 10 µM (active). Next, `Cc1cc(=O)n(CC(=O)Nc2cccc([N+](=O)[O-])c2)c(-n2nc(C)cc2C)n1`: “inactive”. The same measure for `Cc1ccc(F)cc1S(=O)(=O)N1CCC(c2nc3ccccc3s2)CC1`: “inactive”; for `COc1ccc(-c2noc(CSc3nc4ccc(C)cc4[nH]3)n2)cc1`: “inactive”; for `C#CCOCCOCCOCCNc1nc(N2CCN(C(=O)[C@H](CCC(=O)O)n3cc(C(N)CO)nn3)CC2)nc(N2CCN(C(=O)[C@H](CCCCN)n3cc(C(N)[C@H](C)CC)nn3)CC2)n1` (some centres not stated): 14.1 µM (active).

For the molecule `Cc1cccc(CSc2nc3ccncc3n2Cc2ccc(C(=O)O)cc2)c1`, the Potency entry was “inactive”. Regarding `Cc1c(CC(=O)N2CCN(C(=O)C3COc4ccccc4O3)CC2)c(=O)oc2c(O)c(O)ccc12` (configuration not stated), the Potency is 7.94 µM (active). The same measure for `Cc1ccc(-c2ccc(CCC(=O)O)n2-c2ccc(C(N)=O)cc2)cc1`: “inactive”. The same measure for `CSc1nc(-c2ccccc2Cl)nc2c1Cc1c(CO)cnc(C)c1O2`: “inactive”. As to `CC(=O)c1ccc(N2CCN(C3C(=O)c4ccccc4N3C(C)=O)CC2)cc1` (configuration not stated), the Potency entry is “inactive”. For the molecule `COc1ccc(CCNC(=O)c2ccc(CSCc3ccc(C)cc3)o2)cc1OC`, the Potency entry was “inactive”. On to `COc1cccc(N2CC(C(=O)Nc3c(C)cccc3C)CC2=O)c1` (configuration not stated), for which the Potency entry was “inactive”. Take `C[N+]1(CCNC(=O)/C=N/O)CCCCC1`: the Potency is 79.4 µM (active).

With `O=C(NCc1ccccc1)C1CCN(S(=O)(=O)c2ccc3[nH]c(=O)ccc3c2)CC1`, the Potency entry was “inactive”.

`N/C(=N\OC(=O)Cc1ccc([N+](=O)[O-])cc1)c1ccccn1`: the Potency is 50.1 µM (active).

As to `C[C@H](NC(=O)c1ccccc1)C(=O)OCC(=O)c1c[nH]c2ccccc12`, the Potency entry is “inactive”. Next, `C=CS(=O)c1sc(Cl)c(N2CCOCC2)c1[N+](=O)[O-]` (configuration not stated): 39.8 µM (active); `CCC1CCCCN1C(=O)Cn1c(=O)n(CCCCCC(=O)NCc2ccccc2)c(=O)c2sccc21` (configuration not stated): “inactive”; `COc1cc(C(=O)Nc2ccc(-n3c(C)nc4ccccc4c3=O)cc2)cc(OC)c1OC`: “inactive”.

`COc1cc(/C=C2/C(=O)NN(c3cccc(Cl)c3)C2=O)cc(Br)c1O`: the Potency was 39.8 µM (active). The same measure for `COc1cc(OC)c(C(=O)Nc2ccccc2-c2ccccc2)cc1OC`: “inactive”; for `COc1ccc(-n2c(SCC(=O)Nc3ccc(Cl)c(C)c3)nc3n[nH]c(C)c3c2=N)cc1`: “inactive”. In the case of `COc1cc(CN2CCC(C(N)=O)CC2)ccc1OCc1ccccc1`, the Potency entry was “inactive”. With `CCOC(=O)c1c(C)[nH]c(CCC(=O)NCCCN2CCN(c3cc(C)ccc3C)CC2)c1C`, the Potency result was “inactive”. Next, `CSc1ccc(CCNC(=O)c2cc(C)nc3c2c(C)nn3-c2cccc(F)c2)cc1`: “inactive”; `Cc1cccc(Cn2c(CN3CCC(C(=O)NCc4ccccc4Cl)CC3)cc3ccccc32)c1`: “inactive”; `O=C(CN1C(=O)C2C3C=CC(C3)C2C1=O)Nc1nc(-c2ccccn2)cs1` (configuration not stated): 50.1 µM (active).

Turning to `Cc1cc(C)cc(-n2c(SCC(=O)NCC3CCCO3)nc3c([nH]c4ccccc43)c2=O)c1` (configuration not stated), the Potency entry was “inactive”. Turning to `O=C(CN1CCN(S(=O)(=O)c2cc(Cl)ccc2Cl)CC1)c1ccc(O)c(O)c1`, the Potency was 44.7 µM (active). In the case of `S=c1[nH]nc(-c2cccs2)n1/N=C/c1cccs1`, the Potency entry is “inactive”.

Regarding `Cc1cccc(C)c1Nc1c(-c2ccccc2O)nc2ncccn12`, the Potency result was “inactive”. For `Cc1ccc(C2C=C(c3ccc(Cl)cc3)Nc3nc(NC(=O)CCC(=O)O)nn32)cc1` (configuration not stated), the Potency was 79.4 µM (active). The same measure for `Cc1cc(=O)c2cc(C(=O)Nc3cccc(C)c3C)ccc2[nH]1`: “inactive”; for `N#Cc1ccc(CSc2nnc3ccccn23)cc1`: “inactive”. For the molecule `CC(=O)c1ccc(NC(=O)c2nc(-c3ccc(C)cc3)n3c2CCCCC3)cc1`, the Potency entry was “inactive”. In the case of `Cc1cc2n(n1)C(c1cc(C(C)(C)C)c(O)cc1O)Nc1ccccc1-2` (configuration not stated), the Potency result was “inactive”. As for `CCCC(=O)Nc1ccc(NC(=O)c2sc3ccccc3c2Cl)cc1`, the Potency entry is “inactive”. On to `Cc1nn(-c2nc(-c3ccccc3)cc(C(F)(F)F)n2)c(C)c1Cl`, for which the Potency result was “inactive”. On to `CCCCNC(=O)c1ccc2c(c1)NC(=O)C(C(C)C)N2` (configuration not stated), for which the Potency entry was “inactive”. Next, `CCCN(CCC)C(=O)C(Cc1ccccc1)NS(=O)(=O)c1ccc2c(c1)c(=O)n(C)c(=O)n2C` (configuration not stated): “inactive”; `CC(=O)c1cc(C#N)c(SCC(=O)Nc2nccs2)nc1C`: “inactive”; `Cc1ccc(C)c(Cn2c(CCCNC(=O)C3CCCCC3)nc3ccccc32)c1`: “inactive”. Next, `Cc1csc(SCC(=O)Nc2sccc2C#N)n1`: 56.2 µM (active); `Oc1c(Br)cccc1/C=N/Nc1c(F)c(F)c(F)c(F)c1F`: “inactive”; `CC1CCN(S(=O)(=O)c2ccc3c(c2)N(CC(=O)NCCc2ccccc2)C(=O)CO3)CC1`: “inactive”. `Cc1ccccc1CN1CCC(CNC(=O)c2c(C)oc3ncnc(N4CCCCC4)c23)CC1`: the Potency entry is “inactive”.

Consider `Cn1c(=O)c2c(SCC(=O)NCC3CCCO3)nc(-c3ccccc3F)nc2n(C)c1=O` (configuration not stated), for which the Potency result is “inactive”.

Turning to `CCN(CC)c1cc(NC2CCCCC2)c2c3c(onc13)-c1ccccc1C2=O`, the Potency was 3.55 µM (active). Regarding `COc1ccc(NC(=O)Cn2c(=O)n(CCC(C)C)c(=O)c3cccnc32)cc1Cl`, the Potency entry is “inactive”.

Take `O=C(Cc1ccc([N+](=O)[O-])cc1)N/N=C/c1ccco1`: the Potency result was “inactive”. Next, `Cc1oc(-c2ccccc2F)nc1CS(=O)CC(=O)NCCN1CCCCC1C` (configuration not stated): “inactive”; `Cc1cnc(NC(=O)C2CCCC2)s1`: “inactive”; `Cc1ccc(S(=O)(=O)c2nc(-c3ccco3)oc2SCC(=O)Nc2ccc(F)cc2)cc1`: “inactive”. For the molecule `CC(=O)c1c(C)n(-c2ccc(C)cc2)c2ccc(O)cc12`, the Potency entry was “inactive”.

With `O=C(Nc1ccc(F)cc1)N1CCN(c2ccc(F)cc2)CC1`, the Potency entry is “inactive”. Next, `CCN(CC)c1ccc(NC(=O)CN2CCN(CC(=O)Nc3ccc(Cl)cc3)CC2)cc1`: 20 µM (active). Next, `CC(C)Cn1c(-c2ccc(S(=O)(=O)N3CCOCC3)cc2)csc1=Nc1cc(Cl)ccc1Cl`: “inactive”; `CCCC(=O)Nc1cc2nn(-c3ccccc3)nc2cc1C`: “inactive”.
